We go through nine molecules from PubChem BioAssay (Tox21).

For experiment [1], the target named is Peroxisome proliferator-activated receptor delta (Homo sapiens) (UniProt Q03181). The experiment in a line: qHTS assay to identify small molecule agonists of the peroxisome proliferator-activated receptor delta (PPARd) signaling pathway (AID 743212; calls by dose curve). The procedure, abridged:
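Read-out: beta-lactamase FRET fluorescence after 2 h room-temperature incubation with LiveBLAzer B/G substrate. Cells were HEK293H carrying a UAS-bla reporter for PPARd, treated at 37 C with DMSO-dissolved compounds.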

A short description of experiment [2]: qHTS assay to identify small molecule antagonists of the peroxisome proliferator-activated receptor delta (PPARd) signaling pathway - cell viability counter screen (AID 743213). Also: nearly all actives have a fitted effect of over 50% in size. Also: potency is read from the fitted curve at half-maximal effect. The gist of the method: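 CellTiter-Glo was added to PPARd-bla HEK293H wells following 17 h compound treatment in the presence of 300 nM L165041. Luminescence was recorded after 30 min at room temperature.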
In general terms: qHTS replaces the single test concentration by a dilution series.

The nature of experiment [3]: qHTS assay to identify small molecule agonists of the farnesoid-X-receptor (FXR) signaling pathway - cell viability counter screen (AID 743218). Also: nearly all actives have a fitted effect of over 45% in size. Also: potency is read from the fitted curve at half-maximal effect. The gist of the method: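 Viability counter screen in the same wells: CellTiter-Glo luminescence, 30 min room-temperature incubation, measured after the beta-lactamase read. Cells were GeneBLAzer FXR-UAS-bla HEK 293T, compound-treated 16 h at 37C.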

Experiment [4] is described as follows: qHTS assay to identify small molecule antagonists of the farnesoid-X-receptor (FXR) signaling pathway - cell viability counter screen (AID 743221; active = well fitted cell-killing curve with a large enough effect in the repeat runs, not every such curve was filed as active; also: nearly all actives have a fitted effect of over 50% in size). The procedure, abridged: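 GeneBLAzer FXR-UAS-bla HEK 293T cells, compound plus chenodeoxycholic acid (50 uM final), 16 h at 37 C. CellTiter-Glo added to the same wells after the beta-lactamase read; luminescence read after 30 min at room temperature as viability.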

The target in experiment [5] is Vitamin D3 receptor (Homo sapiens) (UniProt P11473). Briefly: qHTS assay to identify small molecule agonists of the vitamin D receptor (VDR) signaling pathway (AID 743222; calls by dose curve). The procedure, abridged: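 Agonist mode, beta-lactamase reporter: fluorescence from LiveBLAzer B/G FRET substrate (2 h, room temperature) read after 16 h compound treatment at 37 C of VDR-bla cells, which were pre-incubated 4 h after seeding.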
Sequence of Vitamin D3 receptor (Homo sapiens) (P11473 whole entry, looked up): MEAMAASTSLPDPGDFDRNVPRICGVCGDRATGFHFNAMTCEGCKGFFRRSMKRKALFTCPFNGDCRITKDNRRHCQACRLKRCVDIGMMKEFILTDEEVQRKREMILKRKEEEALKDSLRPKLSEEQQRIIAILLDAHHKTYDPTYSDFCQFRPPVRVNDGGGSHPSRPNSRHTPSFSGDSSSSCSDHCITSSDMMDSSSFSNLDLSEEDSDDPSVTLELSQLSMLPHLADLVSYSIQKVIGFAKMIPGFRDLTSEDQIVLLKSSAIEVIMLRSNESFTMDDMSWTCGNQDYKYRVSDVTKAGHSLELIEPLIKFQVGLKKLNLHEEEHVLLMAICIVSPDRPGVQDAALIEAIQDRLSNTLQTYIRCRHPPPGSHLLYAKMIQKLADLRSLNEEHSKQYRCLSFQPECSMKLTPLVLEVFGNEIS

Experiment [6] can be described thus: qHTS assay to identify small molecule agonists of the vitamin D receptor (VDR) signaling pathway - cell viability counter screen (AID 743224). Also: nearly all actives have a fitted effect of over 50% in size. Also: potency is read from the fitted curve at half-maximal effect. The procedure, abridged:
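Counter screen run in the same wells as the VDR-bla reporter assay: CellTiter-Glo luminescence, 30 min at room temperature, after 16 h compound treatment at 37C of cells pre-plated for 4 h.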

A short description of experiment [7]: qHTS assay to identify small molecule antagonists of the vitamin D receptor (VDR) signaling pathway - cell viability counter screen (AID 743225). Also: nearly all actives have a fitted effect of over 50% in size. The procedure, abridged:
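VDR-UAS-bla HEK 293T cells were plated and incubated 4 h at 37C, then dosed with compound plus 3 nM (final) 1-alpha,25-dihydroxyvitamin D3 for 16 h. After the 2 h beta-lactamase read, viability in the same wells was read as CellTiter-Glo luminescence after 30 min at room temperature.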

Experiment [8] in a line: qHTS assay to identify small molecule agonists of the NFkB signaling pathway (AID 1159509; active = well fitted curve in the direction sought with a large enough effect in the signal ratio in the repeat runs, not every such curve was filed as active; the % refers to the signal ratio; also: series mostly up to about 61 µM). The gist of the method:
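Readout: FRET fluorescence, 405 nm excitation, 460/530 nm emission; beta-lactamase expression disrupts FRET. Cells: ME-180 stably carrying NF-kB-driven bla reporter. Compound exposure 5 hr, 37 C, 5% CO2.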

Experiment [9] is described as follows: qHTS assay to identify small molecule agonists of the NFkB signaling pathway - cell viability counter screen (AID 1159515; calls by dose curve; also: series mostly up to about 61 µM; nearly all actives have a fitted effect of over 55% in size). The procedure, abridged:
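Read by CellTiter-Glo luminescence (30 min, room temperature) in the wells also used for the beta-lactamase FRET read. ME-180 NFkB-bla cells at 2,000 per well were plated overnight, then exposed to compound for 5 hr at 37 C.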

The nature of experiment [10]: qHTS assay to identify small molecule agonists of the endoplasmic reticulum stress response signaling pathway (AID 1159516; active = well fitted activation curve with a large enough effect in the signal ratio in the repeat runs, not every such curve was filed as active; the % refers to the signal ratio). The gist of the method: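 Ratiometric FRET readout (405 nm excitation; 460 and 530 nm emission) of a beta-lactamase gene driven by the ER stress response element, after 2 hr substrate loading. HeLa ESRE-bla cells were seeded overnight and treated with compounds for only 5 hr at 37 C.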

Experiment [11] is described as follows: qHTS assay to identify small molecule agonists of the endoplasmic reticulum stress response signaling pathway - cell viability counter screen (AID 1159517; calls by dose curve). The gist of the method:
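Steps: seed 1,500 ESRE-bla HeLa cells per well; incubate overnight at 37 C, 5% CO2; add compounds in DMSO for 5 hr; run FRET substrate 2 hr RT; add CellTiter-Glo, wait 30 min, read luminescence.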

In experiment [12] the target is Nuclear receptor ROR-gamma (Homo sapiens) (UniProt P51449). Briefly: qHTS assay to identify small molecule antagonists of the retinoid-related orphan receptor gamma (ROR-gamma) signaling pathway (AID 1159521; also: nearly all actives have a fitted effect of over 50% in size; also: potency is read from the fitted curve at half-maximal effect). The gist of the method:
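Tet-on ROR-gamma CHO cells with ROR response element-luciferase reporter; compounds added 2 hr before 1 uM doxycycline induction, then 16 hr at 37 C. Antagonism scored as decreased ONE-Glo luminescence.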

The nature of experiment [13]: qHTS assay to identify small molecule agonists of the AP-1 signaling pathway - cell viability counter screen (AID 1159525; calls by dose curve; also: nearly all actives have a fitted effect of over 55% in size). The procedure, abridged: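 Same-well cytotoxicity counter screen of the Tox21 10K library in ME-180 cells. The readout is ATP-dependent luminescence after 5 h compound treatment. Data are normalised to DMSO and tetra n-octyl ammonium bromide controls.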

The target in experiment [14] is Peroxisome proliferator-activated receptor delta (Homo sapiens) (UniProt Q03181). The experiment in a line: qHTS assay to identify small molecule antagonists of the peroxisome proliferator-activated receptor delta (PPARd) signaling pathway (AID 743215; active = well fitted inhibition curve with a large enough effect in the signal ratio in the repeat runs, not every such curve was filed as active; the % refers to the signal ratio;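 also: cells stimulated with agonist L165041 at 300 nM final during compound exposure; series mostly up to about 62 µM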). The gist of the method:
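Agonist L165041 (300 nM final) added with compound to PPARd-bla HEK293H UAS-bla reporter cells; 17 h incubation at 37 C. Read-out: LiveBLAzer FRET substrate, 2 h at room temperature, fluorescence intensity.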

Experiment [15] addresses Bile acid receptor (Homo sapiens) (UniProt Q96RI1). Briefly: qHTS assay to identify small molecule agonists of the farnesoid-X-receptor (FXR) signaling pathway (AID 743220; active = well fitted activation curve with a large enough effect in the signal ratio in the repeat runs, not every such curve was filed as active; the % refers to the signal ratio). The procedure, abridged: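 FXR-UAS-bla HEK 293T cells carrying a UAS-driven beta-lactamase reporter were plated for 5 h at 37C/5% CO2, then exposed to DMSO-dissolved Tox21 10K compounds for 16 h at 37C. A LiveBLAzer B/G FRET substrate was loaded for 2 h at room temperature before fluorescence reading.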

Experiment [16] addresses Vitamin D3 receptor (Homo sapiens) (UniProt P11473). The experiment in a line: qHTS assay to identify small molecule antagonists of the vitamin D receptor (VDR) signaling pathway (AID 743223; active = well fitted inhibition curve with a large enough effect in the signal ratio in the repeat runs, not every such curve was filed as active; the % refers to the signal ratio). The procedure, abridged: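 VDR-bla cells were treated with compound plus 3 nM final 1alpha,25-dihydroxyvitamin D3 for 16 h at 37C. Beta-lactamase reporter read by B/G FRET substrate fluorescence after 2 h at room temperature. qHTS format.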

Experiment [17] is described as follows: qHTS assay to identify small molecule agonists of the AP-1 signaling pathway (AID 1159526; calls by dose curve).
Experiment [18] is described as follows: qHTS assay to identify small molecule agonists of the peroxisome proliferator-activated receptor delta (PPARd) signaling pathway - cell viability counter screen (AID 743211). Also: nearly all actives have a fitted effect of over 55% in size. Also: potency is read from the fitted curve at half-maximal effect. The gist of the method: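 PPARd-bla HEK293H cells (3000/well) were pre-incubated 5 h at 37 C, then exposed to compound for 17 h at 37 C. After 2 h with LiveBLAzer substrate, CellTiter-Glo was added to the same wells; luminescence read after 30 min at room temperature.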

Experiment [19] in a line: qHTS assay to identify small molecule antagonists of the retinoid-related orphan receptor gamma (ROR-gamma) signaling pathway - cell viability counter screen (AID 1159520). Also: nearly all actives have a fitted effect of over 50% in size. The gist of the method: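 Tet-on ROR gamma CHO cells were given compounds for 2 hr, then doxycycline hyclate at 1 uM final, and incubated 16 hr at 37 C. Viability was measured as ATP content by CellTiter-Glo luminescence.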

Experiment [20] addresses Bile acid receptor (Homo sapiens) (UniProt Q96RI1). The experiment in a line: qHTS assay to identify small molecule antagonists of the farnesoid-X-receptor (FXR) signaling pathway (AID 743217; active = well fitted inhibition curve with a large enough effect in the signal ratio in the repeat runs, not every such curve was filed as active; the % refers to the signal ratio). The procedure, abridged: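 Antagonist mode: chenodeoxycholic acid at 50 uM final stimulates a UAS-driven beta-lactamase reporter in HEK 293T FXR-bla cells during 16 h, 37C compound exposure. Read-out is FRET substrate fluorescence after 2 h at room temperature.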

Inconclusive results are not listed. A number with no mark means an inactive call. Activity calls are given as the source filed them. Unless noted, calls follow the shape of the dose curve; as a rule, active = well fitted curve in the direction sought with a large enough effect in the repeat runs; inconclusive = weak or mixed curves; inactive = no such curve, though single readings can be large; an effect the other way counts as inactive or inconclusive.

Sequence of Peroxisome proliferator-activated receptor delta (Homo sapiens) (Q03181 whole entry, looked up): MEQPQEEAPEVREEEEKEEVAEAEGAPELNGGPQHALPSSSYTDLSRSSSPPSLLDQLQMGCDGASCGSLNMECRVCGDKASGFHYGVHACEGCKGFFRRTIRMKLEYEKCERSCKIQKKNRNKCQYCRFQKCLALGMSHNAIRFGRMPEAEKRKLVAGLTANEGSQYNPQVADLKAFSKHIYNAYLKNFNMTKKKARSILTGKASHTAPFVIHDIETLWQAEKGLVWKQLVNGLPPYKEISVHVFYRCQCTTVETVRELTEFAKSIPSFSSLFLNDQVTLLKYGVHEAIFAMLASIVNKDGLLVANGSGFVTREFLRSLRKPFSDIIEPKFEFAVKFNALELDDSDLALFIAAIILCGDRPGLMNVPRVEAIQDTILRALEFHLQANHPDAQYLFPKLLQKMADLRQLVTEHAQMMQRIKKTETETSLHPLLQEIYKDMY
Sequence of Bile acid receptor (Homo sapiens) (Q96RI1 whole entry, looked up): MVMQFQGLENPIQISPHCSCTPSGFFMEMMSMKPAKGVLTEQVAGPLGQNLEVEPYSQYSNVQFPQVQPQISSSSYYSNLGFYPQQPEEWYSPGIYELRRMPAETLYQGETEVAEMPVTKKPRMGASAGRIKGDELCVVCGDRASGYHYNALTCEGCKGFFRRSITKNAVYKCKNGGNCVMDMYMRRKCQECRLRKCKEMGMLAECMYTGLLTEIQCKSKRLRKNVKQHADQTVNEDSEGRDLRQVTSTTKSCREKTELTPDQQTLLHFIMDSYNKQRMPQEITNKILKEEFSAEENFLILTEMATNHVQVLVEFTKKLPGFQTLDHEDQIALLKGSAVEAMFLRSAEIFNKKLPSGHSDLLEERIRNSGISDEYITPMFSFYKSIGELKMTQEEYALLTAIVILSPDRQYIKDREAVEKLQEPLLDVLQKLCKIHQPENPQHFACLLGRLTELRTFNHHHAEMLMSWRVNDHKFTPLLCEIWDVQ

In the case of `c1cc[c]([Bi]([c]2ccccc2)[c]2ccccc2)cc1`, the Potency result in [1], in experiment [2], in [3], in experiment [4], in experiment [6] and in [7] was “inactive” in each case. In addition, the call in [5], in experiment [8], in experiment [9], in [10], in [11] and in [13] was inactive. Moreover, the Potency in [12] was 30.6 µM (active).
For `O=C(Nc1ccc([N+](=O)[O-])cc1)Nc1ccc([N+](=O)[O-])cc1`, the Potency entry in experiment [14], in experiment [15] and in [7] was “inactive” in each case. Further, the Potency in experiment [3] is 0.75 µM (active); in experiment [12], 2.37 µM (active). In addition, the molecule was classed as inactive in experiment [5], in experiment [16], in experiment [8], in [9], in experiment [10] and in experiment [11]. Moreover, the molecule was classed as inactive in experiment [13] and in experiment [17].
`O=C(N[C@@H](c1ccccc1)[C@@H]1CCCCN1)c1cccc(C(F)(F)F)c1Cl`: the Potency was 27.5 µM (active) in [18], 27.5 µM (active) in [2], 43.6 µM (active) in [3] and 30.9 µM (active) in experiment [6]. Further, the Potency entry in experiment [15], in experiment [4] and in experiment [19] was “inactive” each time. For the same molecule, the molecule was called inactive in [16], in [8], in experiment [9], in experiment [10], in [11] and in experiment [13].
For the molecule `CCN(Cc1cccc(S(=O)(=O)O)c1)c1ccc(C(=C2C=CC(=[N+](CC)Cc3cccc(S(=O)(=O)[O-])c3)C=C2)c2ccccc2)cc1`, the Potency entry in experiment [18], in experiment [2], in [3], in experiment [4], in [6] and in experiment [19] was “inactive” throughout. The molecule was called inactive in [8], in experiment [9], in experiment [10], in experiment [11] and in experiment [13].
For `CC1(C)C(=O)N(Br)C(=O)N1Cl`, the Potency result in [18], in [1], in experiment [2], in experiment [14], in experiment [3] and in experiment [4] was “inactive” each time. In addition, the Potency entry in experiment [6] and in [7] was “inactive” in each case. Besides, the molecule was called inactive in experiment [16], in experiment [8], in experiment [9], in experiment [10], in [11] and in experiment [13].
For `CCC(=O)OC/C=C/c1ccccc1`, the Potency result in experiment [18], in [1], in experiment [2], in experiment [3], in [15] and in [4] was “inactive” throughout. In addition, the Potency result in experiment [6], in experiment [7], in experiment [19] and in [12] was “inactive” throughout. Also, the outcome in experiment [5], in experiment [16], in experiment [8], in [9], in [10] and in experiment [13] was inactive. Also, the molecule was classed as inactive in experiment [17].
As for `CCCCN(CCCC)C(=S)SSC(=S)N(CCCC)CCCC`, the Potency entry in experiment [18], in experiment [1] and in experiment [4] was “inactive” each time. Besides, the molecule was classed as inactive in experiment [16], in experiment [8], in [9], in experiment [10], in experiment [11] and in experiment [13]. For the same molecule, in experiment [6], the Potency is 12.2 µM (active).
With `Cc1nc2ccccn2c(=O)c1CCN1CCC(C(=O)c2ccc(F)cc2)CC1`, the Potency result in [18], in experiment [1], in [2], in experiment [14], in [20] and in experiment [3] was “inactive” in each case. The Potency result in experiment [15], in [4], in experiment [6], in experiment [19] and in experiment [12] was “inactive” each time. Also, the molecule was called inactive in experiment [16], in experiment [8], in experiment [9], in experiment [10], in [13] and in experiment [17].
Regarding `C(=C\c1ccccc1)/CN1CCN(C(c2ccccc2)c2ccccc2)CC1`, the Potency result in experiment [15], in experiment [4] and in [7] was “inactive” throughout. In addition, the outcome in experiment [16], in [8], in experiment [9], in experiment [10], in [11] and in [13] was inactive.
